The whole screen tested about 2,400 compounds, of which about 580 (24%) were called active.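 The calls were made as follows: active = activity change at or above the mean plus 3 SD of buffer wells without dofetilide, per plate; inactive = the rest.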 Only a sample is shown.
What follows are compounds tested against Potassium voltage-gated channel subfamily KQT member 2 (Rattus norvegicus) (UniProt O88943) (assay: KCNQ2 potentiation in CHO cells – cell-based, FluxOR thallium flux, counter-screen for hERG block protector project, confirmation (AID 1942;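 also: normalized value minus buffer-control mean plus three SD of buffer wells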)). Details: FluxOR thallium flux fluorescence, at 10 µM, hits give high values.
Chain of Potassium voltage-gated channel subfamily KQT member 2 (Rattus norvegicus) (O88943 whole entry, looked up): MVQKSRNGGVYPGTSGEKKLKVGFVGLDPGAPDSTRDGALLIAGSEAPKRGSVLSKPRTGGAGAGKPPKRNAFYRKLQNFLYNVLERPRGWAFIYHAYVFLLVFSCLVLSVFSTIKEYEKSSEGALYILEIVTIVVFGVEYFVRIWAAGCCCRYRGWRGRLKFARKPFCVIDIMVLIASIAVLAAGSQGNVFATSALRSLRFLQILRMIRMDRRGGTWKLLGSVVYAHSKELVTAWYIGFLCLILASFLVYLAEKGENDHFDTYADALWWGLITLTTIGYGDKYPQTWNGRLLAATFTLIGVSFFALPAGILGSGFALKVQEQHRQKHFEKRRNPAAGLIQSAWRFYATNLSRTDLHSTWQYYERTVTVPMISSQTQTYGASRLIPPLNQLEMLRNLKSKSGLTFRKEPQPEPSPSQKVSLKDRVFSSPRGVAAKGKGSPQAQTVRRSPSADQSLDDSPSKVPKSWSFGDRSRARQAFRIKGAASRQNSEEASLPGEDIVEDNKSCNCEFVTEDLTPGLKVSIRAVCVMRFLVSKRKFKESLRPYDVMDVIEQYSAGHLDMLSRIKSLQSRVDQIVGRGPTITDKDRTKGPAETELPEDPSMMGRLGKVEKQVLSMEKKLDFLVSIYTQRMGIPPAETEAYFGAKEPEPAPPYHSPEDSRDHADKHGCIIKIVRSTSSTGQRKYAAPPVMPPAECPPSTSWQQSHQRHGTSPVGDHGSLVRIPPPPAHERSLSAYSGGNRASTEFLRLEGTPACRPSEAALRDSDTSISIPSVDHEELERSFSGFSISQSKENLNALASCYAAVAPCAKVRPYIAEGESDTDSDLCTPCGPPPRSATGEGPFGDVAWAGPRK
In the case of `Cc1ccc(C(=O)NNC(=S)NC(=O)c2ccccc2)cc1`, the activity change, less the hit threshold is reported as -25.9% (inactive). For `CCOC(=O)c1ccc(Oc2cc(C)nc(SC)n2)cc1`, the activity change, less the hit threshold was 11.9% (active). In the case of `O=C(CCc1ccccc1)Nc1nccs1`, the activity change, less the hit threshold is reported as -23.4% (inactive). `Cc1ccc(/C(O)=C/C(=O)C(=O)NC23CC4CC(CC(C4)C2)C3)cc1` was tested, and the activity change, less the hit threshold was 1.2% (active). `O=C(Nc1ccccc1)O/N=C/c1ccncc1` was tested, and the activity change, less the hit threshold was -19.6% (inactive). `Cc1cccc(/C=C2/S/C(=N/N=C3\CC4CCC3(C)C4(C)C)NC2=O)c1` (configuration not stated) was tested, and the activity change, less the hit threshold was -10.5% (inactive). For `O=C1C=C(Nc2cccc3cccnc23)c2ccccc2C1=O`, the activity change, less the hit threshold was -8.1% (inactive). In the case of `COc1cc(/C=N/Nc2nc(N3CCCC3)nc(N3CCCC3)n2)ccc1OCc1ccccc1F`, the activity change, less the hit threshold is reported as -23.8% (inactive). `CC1CCN(c2ccccc2NC(=S)NC(=O)c2ccco2)CC1` was tested, and the activity change, less the hit threshold was -14.3% (inactive). In the case of `CCc1nccn1S(=O)(=O)c1ccc2ccc(C)cc2c1`, the activity change, less the hit threshold is reported as -8.3% (inactive). For `COC(=O)c1sccc1NC(=S)N1CCN(C)CC1`, the activity change, less the hit threshold was -22.7% (inactive). In the case of `CC(=O)NCCc1nc2cc(NC(=O)c3ccc(Cl)cc3)ccc2n1C`, the activity change, less the hit threshold is reported as -14.1% (inactive). In the case of `O=C(NC(=S)Nc1ccc(C(F)(F)F)cc1)c1csnn1`, the activity change, less the hit threshold is reported as 87% (active). With `Cc1cc(C)cc(N(C(=O)c2cc3ccccc3oc2=O)C2C=CS(=O)(=O)C2)c1` (configuration not stated) the activity change, less the hit threshold was -12.7% (inactive). For `COc1ccc(N(CC(=O)NCc2cccnc2)S(=O)(=O)c2ccccc2[N+](=O)[O-])c(OC)c1`, the activity change, less the hit threshold was -23.8% (inactive). In the case of `Cc1ccc(C(=O)N2CCN(c3ccccc3)CC2)cc1S(=O)(=O)N1CCCC1`, the activity change, less the hit threshold is reported as 1.9% (active). With `CC(NC(=O)COC(=O)C1CCC1)c1ccccc1` (configuration not stated) the activity change, less the hit threshold was -21.4% (inactive). `O=C(Nc1ccccc1C(=O)O)c1cncc(Br)c1` was tested, and the activity change, less the hit threshold was -3% (inactive). In the case of `c1ccc(-c2csc(Nc3ccc4c(c3)OCCO4)n2)cc1`, the activity change, less the hit threshold is reported as -20.3% (inactive). `Oc1c(N=NC(=S)Nc2ccccc2F)c2ccccc2n1Cc1ccc(F)cc1` was tested, and the activity change, less the hit threshold was 2.8% (active). For `COc1ccc(NC(=O)C(=O)NNC(=O)c2cccs2)c(OC)c1`, the activity change, less the hit threshold was 30.8% (active). In the case of `CC(C)CC1C(C#N)=C(N)Oc2n[nH]c(-c3cccs3)c21` (configuration not stated), the activity change, less the hit threshold is reported as -12.4% (inactive). In the case of `Cc1ccc(CNC(=O)CCc2ccc(S(=O)(=O)NCC(C)C)cc2)cc1`, the activity change, less the hit threshold is reported as -18.2% (inactive). `COc1ccccc1C(=O)NC(=S)NNC(=O)c1sc2ccccc2c1Cl` was tested, and the activity change, less the hit threshold was 77% (active). For `Cc1cc(C(=O)NP(=O)(N2CCOCC2)N2CCOCC2)c(C)n1-c1ccc(Br)cc1`, the activity change, less the hit threshold was -22% (inactive). `CCOC(=O)c1ccc(NC(=O)Cn2nnc(-c3ccccc3)n2)cc1` was tested, and the activity change, less the hit threshold was -26.4% (inactive). For `Cc1[nH]n(-c2ccc(F)cc2)c(=O)c1/C=N/c1sc2c(c1C#N)CCCC2`, the activity change, less the hit threshold was 21.6% (active). With `O=C(/C=C/Nc1ccccc1)C(F)(F)F` the activity change, less the hit threshold was -19.8% (inactive). With `CCCCC1(O)CC(C(F)(F)F)=NN1C(=O)COc1ccccc1` (configuration not stated) the activity change, less the hit threshold was -22.2% (inactive). `O=C(OCc1ccc([N+](=O)[O-])cc1)c1cc2ccccc2oc1=O` was tested, and the activity change, less the hit threshold was -21.1% (inactive). `Cc1c(C(=O)N/N=C/c2ccccn2)nnn1-c1nonc1N` was tested, and the activity change, less the hit threshold was -9.3% (inactive). In the case of `CCc1c(C)nc(SC)n(CC#N)c1=O`, the activity change, less the hit threshold is reported as -14.4% (inactive). With `CCC(=O)NC(c1cccs1)c1ccc2cccnc2c1O` (configuration not stated) the activity change, less the hit threshold was -16.7% (inactive). For `CCOC(=O)CN1N=C(/C=C/c2ccc(OC)cc2)CCC1=O`, the activity change, less the hit threshold was -17.3% (inactive). `Cc1nn(C)cc1C(=O)Nc1ccc2c(c1)OCCO2` was tested, and the activity change, less the hit threshold was -19.7% (inactive). With `CN(Cc1cnn(C)c1)C(=O)C1CCC(=O)N(Cc2cccc(C(F)(F)F)c2)C1` (configuration not stated) the activity change, less the hit threshold was -19.6% (inactive). For `O=C(NC(=S)Nc1ccccc1N1CCCC1)c1ccccc1Br`, the activity change, less the hit threshold was -29.8% (inactive). In the case of `Cc1cccc(NC(=O)CN2C(=O)S/C(=C\c3ccc(-c4cccc(C(=O)O)c4C)o3)C2=O)c1`, the activity change, less the hit threshold is reported as -15.3% (inactive). `CCc1cccc(C)c1NC(=O)C1=C(C(=O)O)CCCC1` was tested, and the activity change, less the hit threshold was -15.9% (inactive). With `COc1ccc(C)cc1S(=O)(=O)NC1CCCCC1` the activity change, less the hit threshold was -6.4% (inactive). With `C/C(=N\Nc1nc2ccccc2s1)c1cccs1` the activity change, less the hit threshold was -9.9% (inactive). `Cc1ccc(/C=N/NC(=O)c2cc(-c3ccncc3)nc3ccccc23)o1` was tested, and the activity change, less the hit threshold was -26.9% (inactive). With `Cc1ccc(NC(=O)CN2C(=O)S/C(=C/c3ccc(-c4cc(C(=O)O)ccc4C)o3)C2=O)cc1C` the activity change, less the hit threshold was -24.7% (inactive). For `O=C(NC1CCCC1)C(c1ccncc1)N(Cc1ccccc1F)C(=O)c1csnn1` (configuration not stated), the activity change, less the hit threshold was -8.5% (inactive). `Cc1ccc2nc(NC(=S)NC(=O)c3cccs3)sc2c1` was tested, and the activity change, less the hit threshold was 5.5% (active). In the case of `O=C(CCSc1ccc(Br)cc1)c1ccc(O)cc1`, the activity change, less the hit threshold is reported as -15% (inactive). In the case of `O=c1cc(-c2ccccc2)nc2c(-c3ccccc3)c(C(F)(F)F)[nH]n12`, the activity change, less the hit threshold is reported as 59.6% (active). `Cn1c(O)c(N=NC(=S)Nc2ccccc2F)c2cc(S(=O)(=O)N3CCOCC3)ccc21` was tested, and the activity change, less the hit threshold was -19.7% (inactive). In the case of `CCOC(=O)c1sc(NC(=S)NC(=O)c2ccccc2)nc1C`, the activity change, less the hit threshold is reported as -3.4% (inactive). `O=C(NC(=S)N1CCN(c2ccc(C(F)(F)F)cc2[N+](=O)[O-])CC1)c1cccs1` was tested, and the activity change, less the hit threshold was 15.6% (active). `O=C(CS(=O)(=O)Cc1ccccc1)Nc1ccc(Cl)cn1` was tested, and the activity change, less the hit threshold was -21.6% (inactive). In the case of `C=CCNc1sc(C(=O)C(C)(C)C)c(N)c1C#N`, the activity change, less the hit threshold is reported as -15.5% (inactive). With `CCCCc1c(O)nc(SCC(=O)O)[nH]c1=O` the activity change, less the hit threshold was -17.9% (inactive). With `O=C(O)Cc1cc(I)c(Oc2ccc(O)c(I)c2)c(I)c1` the activity change, less the hit threshold was 93.7% (active). `COc1ccccc1C(=O)Nc1ccc(C(=O)N2CCCC2)cc1` was tested, and the activity change, less the hit threshold was -7.2% (inactive). For `CC(C)NC(=S)NNc1nc2ccccc2s1`, the activity change, less the hit threshold was -19.4% (inactive). `Cc1cc(S(=O)(=O)Nc2ccc(C(=O)N3CCN(C(=O)c4ccco4)CC3)cc2)ccc1F` was tested, and the activity change, less the hit threshold was 3.4% (active). `COC(=O)c1c(NS(=O)(=O)Cc2ccccc2)sc2c1CCCC2` was tested, and the activity change, less the hit threshold was 42.1% (active). With `O=C(/C=C/c1ccccc1)Nc1ccc(S(=O)(=O)N2CCOCC2)cc1` the activity change, less the hit threshold was -12.6% (inactive). In the case of `COC(=O)C1CN(C(=O)COc2ccc(C)c(C)c2)c2ccccc2O1` (configuration not stated), the activity change, less the hit threshold is reported as -18.1% (inactive). `Cn1c(=O)c2c(ncn2CC(=O)OCc2ccccc2)n(C)c1=O` was tested, and the activity change, less the hit threshold was -14.2% (inactive). `CCOC(=O)c1nc(C)n(-c2ccc(Cl)cc2)n1` was tested, and the activity change, less the hit threshold was -12.5% (inactive).
